From PubChem BioAssay AID1159580 (chemical genetic matrix, 2015)
Where “and” joins values, the source holds several entries; their conditions need not be identical. Equal values may be shown once. The campaign covered roughly 5,500 compounds. About 2,000 (36%) were called active. Roughly 18% stayed inconclusive and do not appear here. No stated cut-off is given here; in the data, active means normalized growth mostly below about 0.91 (no sharp cut-off); inconclusive means no clear call, values can overlap the other calls; inactive means mostly above about 0.92. The list shows a part of the results.

Assay: chemical genetic growth profiling, strain panel (AID 1159580);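 further: tested at 20 µM; growth read once vehicle control cultures reached saturation at 30 °C; 1 = growth at the plate median or of vehicle wells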
Conditions: S. cerevisiae deletion strains, growth OD

Measured: normalized growth

OCC(O)C(O)C(O)C(O)C(O)CO (configuration not stated)
inactive: locus YAL021C, strain ccr4, stronger effect = lower value 0.995 | locus YAL026C, strain drs2, stronger effect = lower value 0.991 | locus YAL030W, strain snc1, stronger effect = lower value 0.99 | locus YBL061C, strain skt5, stronger effect = lower value 0.989 | locus YBR009C, strain hhf1, stronger effect = lower value 1 | locus YBR021W, strain FUR4, stronger effect = lower value 1.02 | locus YBR023C, strain chs3, stronger effect = lower value 0.995 | locus YBR171W, strain sec66, stronger effect = lower value 0.991 | locus YBR229C, strain ROT2, stronger effect = lower value 0.96 | locus YBR231C, strain swc5, stronger effect = lower value 0.991 | locus YBR279W, strain paf1, stronger effect = lower value 0.991 | locus YCL011C, strain gbp2, stronger effect = lower value 0.999 | locus YCL016C, strain dcc1, stronger effect = lower value 0.989 | locus YCL029C, strain bik1, stronger effect = lower value 0.974 | locus YCL061C, strain MRC1, stronger effect = lower value 0.99 | locus YCL069W, strain vba3, stronger effect = lower value 1 | locus YCR088W, strain abp1, stronger effect = lower value 0.989 | locus YDL005C, strain med2, stronger effect = lower value 1 | locus YDL035C, strain GPR1, stronger effect = lower value 1.01 | locus YDL040C, strain nat1, stronger effect = lower value 0.982 | locus YDL074C, strain BRE1, stronger effect = lower value 1.05 | locus YDL101C, strain DUN1, stronger effect = lower value 1.01 | locus YDL185W, strain tfp1, stronger effect = lower value 0.954 | locus YDL192W, strain arf1, stronger effect = lower value 1 | locus YDR001C, strain nth1, stronger effect = lower value 0.99 | locus YDR069C, strain doa4, stronger effect = lower value 0.995 | locus YDR101C, strain arx1, stronger effect = lower value 0.974 | locus YDR137W, strain rgp1, stronger effect = lower value 1.02 | locus YDR159W, strain sac3, stronger effect = lower value 0.98 | locus YDR162C, strain NBP2, stronger effect = lower value 1 | locus YDR195W, strain ref2 0.965 | locus YDR297W, strain sur2, stronger effect = lower value 0.997 | locus YDR318W, strain mcm21, stronger effect = lower value 0.956 | locus YDR334W, strain swr1, stronger effect = lower value 0.987 | locus YDR335W, strain msn5, stronger effect = lower value 0.993 | locus YDR388W, stronger effect = lower value 0.985 | locus YDR392W, strain spt3, stronger effect = lower value 0.99 | locus YDR502C, strain sam2, stronger effect = lower value 1.01 | locus YEL003W, strain gim4, stronger effect = lower value 0.994 | locus YEL037C, strain rad23, stronger effect = lower value 0.992 | locus YEL061C, strain CIN8 (second series), stronger effect = lower value 0.979 | locus YEL061C, strain CIN8, stronger effect = lower value 0.993 | locus YER015W, strain faa2, stronger effect = lower value 0.994 | locus YER016W, strain bim1, stronger effect = lower value 0.983 | locus YER110C, stronger effect = lower value 0.97 | locus YER111C, strain swi4, stronger effect = lower value 0.989 | locus YER155C, strain BEM2 (second series), stronger effect = lower value 0.989 | locus YER155C, strain BEM2, stronger effect = lower value 1 | locus YER167W, strain BCK2, stronger effect = lower value 0.997 | locus YFR010W, strain ubp6, stronger effect = lower value 0.99 | locus YGL078C, strain dbp3, stronger effect = lower value 1.01 | locus YGL086W, strain mad1, stronger effect = lower value 1.01 | locus YGL167C, strain pmr1, stronger effect = lower value 0.996 | locus YGL173C, strain kem1, stronger effect = lower value 1 | locus YGL227W, strain vid30, stronger effect = lower value 0.992 | locus YGL240W, strain doc1, stronger effect = lower value 1 | locus YGL248W, strain PDE1, stronger effect = lower value 1.02 | locus YGL253W, strain hxk2, stronger effect = lower value 0.989 | locus YGR135W, strain pre9, stronger effect = lower value 1.05 | locus YGR252W, strain gcn5, stronger effect = lower value 1.1 | locus YHR013C, strain ard1, stronger effect = lower value 0.981 | locus YHR027C, strain rpn1, stronger effect = lower value 1 | locus YHR030C, strain SLT2, stronger effect = lower value 0.998 and 0.954 | locus YHR079C, strain IRE1 (second series), stronger effect = lower value 0.992 | locus YHR079C, strain IRE1, stronger effect = lower value 0.973 | locus YHR094C, strain hxt1, stronger effect = lower value 0.965 | locus YHR129C, strain ARP1, stronger effect = lower value 1.02 | locus YHR142W, strain chs7, stronger effect = lower value 0.995 | locus YHR200W, strain rpn10, stronger effect = lower value 0.991 | locus YIL066C, strain RNR3, stronger effect = lower value 0.995 | locus YIL073C, strain SPO22, stronger effect = lower value 1.07 | locus YIL125W, strain kgd1, stronger effect = lower value 0.967 | locus YIR030C, strain dcg1, stronger effect = lower value 1.01 | locus YJL092W, strain hpr5, stronger effect = lower value 0.993 | locus YJL095W, strain BCK1 (second series), stronger effect = lower value 0.993 | locus YJL095W, strain BCK1, stronger effect = lower value 1.09 and 0.974 | locus YJL115W, strain asf1, stronger effect = lower value 0.982 | locus YJL129C, strain trk1, stronger effect = lower value 1 | locus YJL134W, strain LCB3, stronger effect = lower value 0.985 | locus YJL154C, strain vps35, stronger effect = lower value 0.991 | locus YJL164C, strain tpk1, stronger effect = lower value 0.994 | locus YJL166W, strain qcr8, stronger effect = lower value 0.996 | locus YJL168C, strain set2, stronger effect = lower value 0.984 | locus YJL187C, strain SWE1 (second series), stronger effect = lower value 1.01 | locus YJL187C, strain SWE1, stronger effect = lower value 1 | locus YJR043C, strain POL32, stronger effect = lower value 1.02 | locus YJR066W, strain TOR1, stronger effect = lower value 0.927
